Compounds with a hit are over-represented: about 18% of the library has one in this group of screens.
IL-1B inflam inh = inflammasome signaling inhibition, IL-1 beta readout; THP-1 LPS/ATP IL-1B secretion, AlphaLISA, 16 h; stronger effect = lower value; activity change, % at 57.5 µM; actives 4.7% (n = 360,000); AID 743279; in the data active = activity change below about -50%; inconclusive = mostly about -30% to -49%; note: % is set by controls: 0 for no effect and ±100 for the full control effect
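THP-1 cells pretreated 1 hr with compounds (up to 57.5 uM final), then stimulated with LPS (250 ng/mL final) plus ATP (1.25 mM final); secreted IL-1B measured by AlphaLISA after 16 hr, decreased signal indicating inhibition.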
TGFb inhibitor = blocks TGF-b signaling. actives 1.2% (n = 410,000). AID 588855. HepG2 CAGA-GFP TGF-b/SMAD3 reporter, GFP fluorescence, 18 h; TGF-beta stimulated, 500 pg/mL final. Potency, µM (series often up to 46.1 µM), inactives show at the highest dose activity, negative = inhibition, hits mostly inhibitors; note: potency is the fitted concentration of half-maximal effect; % is set by controls: 0 for no effect and ±100 for the full control effect; nearly all actives have a fitted effect of over 65% in size
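HEPG2 CAGA-GFP, 1000 cells/well; 2 h settle, 37 C; cpd via pin tool; TGF-b 500 pg/mL final; 18 h, 37 C; GFP imaging ex488/em500-530; %Activity normalised to -TGF-b and +DMSO controls; CRC fit, curve class.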
HepG2 viability = kills HepG2 cells in TGF-b inhibitor counter-screen; Potency, µM (top dose mostly 46.1 µM), without a hit: at the highest dose activity change, negative = cytotoxicity, actives largely listed as cytotoxic; HepG2 CAGA-GFP viability, ATP luminescence, 18 h; actives 0.76% (n = 410,000); note: potency is the fitted concentration of half-maximal effect
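CellTiter-Glo luminescence gave cytotoxicity after 18 hours at 37 degrees C. The cells were HepG2 CAGA-GFP in 1% FBS DMEM, stimulated with 500 pg/mL TGF-beta after compound addition. %Activity was normalised to no-cell wells (complete cell-killing) and DMSO (no toxicity), and curves were fitted and classified.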
TDP1 cell noCPT = qHTS for Inhibitors of human tyrosyl-DNA phosphodiesterase 1 (TDP1): qHTS in cells in absence of CPT; DT40 Tdp1-/- hTDP1 cells, no CPT, ATP luminescence, 48 h; Potency, µM (top dose mostly 46.2 µM), inactives show at the highest dose activity change, negative = growth inhibition, actives largely listed as inhibitors; actives 15% (n = 420,000); AID 686978, 2013; note: potency is the fitted concentration of half-maximal effect; % is set by controls: 0 for no effect and ±100 for the full control effect; nearly all actives have a fitted effect of over 55% in size
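Stably hTDP1-transfected Tdp1-null chicken DT40 cells were treated with library compounds minus camptothecin and grown for at least 48 hr at 37 °C, after which cellular ATP was quantified by luminescence.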
TDP1 block = TDP1 (human) enzyme inhibition; recombinant TDP1, AlphaScreen DNA substrate cleavage; Potency, µM (highest dose often 130 µM), for inactives: at the top dose activity change, negative = inhibition, most hits filed as inhibitors; actives 0.28% (n = 350,000); AID 485290; note: potency is the fitted concentration of half-maximal effect; % is set by controls: 0 for no effect and ±100 for the full control effect; nearly all actives have a fitted effect of over 40% in size
Target sequence (Q9NUW8 whole entry, looked up): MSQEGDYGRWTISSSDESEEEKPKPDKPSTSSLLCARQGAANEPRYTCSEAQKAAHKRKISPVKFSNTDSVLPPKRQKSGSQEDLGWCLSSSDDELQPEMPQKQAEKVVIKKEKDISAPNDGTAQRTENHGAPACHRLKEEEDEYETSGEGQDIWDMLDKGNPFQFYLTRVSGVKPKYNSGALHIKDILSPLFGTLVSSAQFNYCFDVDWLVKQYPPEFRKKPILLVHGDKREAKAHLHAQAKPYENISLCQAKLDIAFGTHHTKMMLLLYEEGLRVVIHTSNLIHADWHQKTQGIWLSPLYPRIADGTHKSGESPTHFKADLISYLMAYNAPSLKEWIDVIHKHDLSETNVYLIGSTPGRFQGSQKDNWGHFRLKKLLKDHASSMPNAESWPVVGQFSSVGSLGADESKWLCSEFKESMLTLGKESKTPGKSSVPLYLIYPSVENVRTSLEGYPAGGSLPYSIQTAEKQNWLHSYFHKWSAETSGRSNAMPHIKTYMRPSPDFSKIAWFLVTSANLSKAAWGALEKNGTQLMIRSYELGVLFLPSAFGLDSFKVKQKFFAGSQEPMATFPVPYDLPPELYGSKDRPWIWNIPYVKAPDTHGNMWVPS
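Here, a 5' biotin and 3' phosphotyrosine-FITC DNA oligonucleotide reports Tdp1 activity: intact substrate bridges AlphaScreen beads, while cleavage leaves a 3' phosphate and drops signal. All incubations at room temperature.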
TDP1 cell CPT = growth inhibition of DT40 Tdp1-/-;hTDP1 cells with camptothecin (screen for TDP1 inhibitors). chicken DT40 Tdp1-/-;hTDP1 cells + 20 nM CPT, ATP luminescence, 48 h. Potency, µM (highest dose often 46.2 µM), for the others: top-dose activity change, negative = growth inhibition, most hits filed as inhibitors. actives 12% (n = 420,000). AID 686979; note: potency is the fitted concentration of half-maximal effect; % is set by controls: 0 for no effect and ±100 for the full control effect; nearly all actives have a fitted effect of over 55% in size
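Cell growth measured by CellTiter-Glo luminescence after a minimum 48 h, 37 C compound exposure with 20 nM CPT in Tdp1-knockout DT40 cells stably expressing hTDP1, seeded 400/well; qHTS titration format.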
* marks the source's active call; other numbers are inactive results; i = inactive; ? = inconclusive; / = no result given; [ ] = dose if it differs, or a comment. Unless noted, calls come from the whole dose curve; as a rule, active = well fitted curve in the direction sought with a large enough effect; inconclusive = small, poorly fitted or top-dose-only effect, or another doubt; inactive = no such curve, though single readings can be large; an effect the other way counts as inactive or inconclusive.

SMILES	IL-1B inflam inh	TGFb inhibitor	HepG2 viability	TDP1 cell noCPT	TDP1 block	TDP1 cell CPT
O=C(NCCNc1ccc([N+](=O)[O-])cc1C(F)(F)F)c1ccccc1	-23.2	2.5%	-14.2%	?	-1.8%	?
COC(=O)CN1C(C(=O)c2ccccc2)=C(OC(=O)c2ccccc2)c2ccccc2S1(=O)=O	/	-9.8%	-16.5%	25.9µM*	7.0%	16.4µM*
O=c1[nH]c2ccc(Cl)cc2c(-c2ccccc2)c1SC(=S)N1CCOCC1	?	12.6µM*	-65.3%	?	6.8%	?
CCC(C(=O)NCCC(C)C)n1ccc2cc(S(=O)(=O)N3CCCCC3)ccc21 (configuration not stated)	7.3	?	-20.0%	8.2µM*	4.1%	13µM*
O=C1CCCC=C1[C@@H](O)C1CCCCC1	/	/	/	/	6.9%[21 µM]	/
Cc1cc(C(=O)CSc2nnc(N)s2)c(C)n1Cc1cccs1	?	2.1%	-0.7%	?	-2.8%	?
Cc1ccc(F)cc1C(=O)N1CCOCC1c1cc(C(=O)Nc2ccccc2)no1 (configuration not stated)	8.9	1.3%	-7.9%	?	/	?
Cc1ccc(Cl)c(NC(=O)CSc2n[nH]c(=O)n2C2CC2)c1Cl	11.6	-3.8%	0.3%	-27.8%	-0.1%	-17.0%
CC(C)(C)n1ncc2c(=O)n(CC(=O)NCc3ccccc3)cnc21	26.9	15.4%	-7.0%	6.51µM*	4.8%[56.1 µM]	8.2µM*
CC1(C)CC[C@]2(C(=O)O)C(O)C[C@@]3(C)C(=CCC4[C@@]5(C)CCC(O)C(C)(C)C5CC[C@@]43C)C2C1 (some centres not stated)	/	/	/	23.3%	9.7%[56.1 µM]	3.5%
Cc1ccc(CN(C)C(=O)c2ccc3c(c2)NC(=O)CS3)o1	-15.4	-0.3%	-4.1%	20.1%	/	?
CCCSc1nnc2n(-c3cccc(C)c3)c(=O)c3c4c(sc3n12)CCCC4	/	19.4%	-1.5%	/	/	/
CC(C)NC(=O)NC(=O)CSc1ccc(S(=O)(=O)N2CCCC2)cn1	2.5	-3.2%	0.6%	-13.5%	-0.1%	-9.5%
CCOC(=O)C1=C(c2ccccc2)N=c2sc(=Cc3cc(OC)c(OC)c(OC)c3)c(=O)n2C1c1cccs1 (configuration not stated)	?	2.7%	-27.8%	13µM*	/	8.2µM*
CC(=O)N1CCc2nc3sc(C(=O)c4ccc(F)cc4)c(N)c3c(C(F)(F)F)c2C1	/	50.3%	-14.2%	20.6µM*	5.8%	?
O=C(Nc1ccccc1C(F)(F)F)N1CCC2(CC1)Oc1ccccc1C(=O)N2Cc1ccccc1F	/	/	-4.7%	16.4µM*	-5.9%	?
Cc1ccc(C)c(CN2C(=O)c3ccccc3S(=O)(=O)c3ccc(C(=O)NCCC4=CCCCC4)cc32)c1	/	/	2.9%	?	6.9%	?
CCCCCCN1CCN(C2CN(Cc3cn(Cc4cccc(C(F)(F)F)c4)nn3)S(=O)(=O)C2)CC1 (configuration not stated)	-14.3	/	/	?	/	?
C=CCN(C)CCCCCCOc1ccc(C(=O)c2ccc(Br)cc2)c(F)c1	/	?	-50.7%	5.01µM*	8.9%	5.01µM*
CCN(CC1CCCN(CCc2cccc(F)c2)C1)C(=O)c1cc2ccccc2o1 (configuration not stated)	-88.0*	-9.3%	-4.1%	18.4µM*	3.9%	25.9µM*
CCN(CC)CCn1c(-c2ccccc2)nc2c(NC3CCCCC3)nc(C)nc21	/	/	/	/	5.7%	/
COc1ccc(C(=O)NCCn2cc(SCC(=O)NCCc3ccc(OC)c(OC)c3)c3ccccc32)cc1	/	-26.7%	-11.0%	16.4µM*	7.1%	18.4µM*
C[C@H]1CN([C@@H](C)CO)S(=O)(=O)c2ccc(Br)cc2O[C@H]1CN(C)C(=O)c1cccnc1	42.6	-0.8%	5.3%	-18.0%	/	-17.6%
COc1cccc(Cn2c(CNC(=O)Cc3cccc(C)c3)nc3cccnc32)c1	/	?	-24.1%	?	7.7%	?
CC(NC(=O)/C=C/c1ccc(Br)cc1)c1ccc(Cl)cc1 (configuration not stated)	12.2	-1.1%	0.2%	?	2.6%	?
SMILES	IL-1B inflam inh	TGFb inhibitor	HepG2 viability	TDP1 cell noCPT	TDP1 block	TDP1 cell CPT
COc1ccc(S(=O)(=O)N2CCN(C(=O)CN3C(=O)NC(C)(c4ccc5ccccc5c4)C3=O)CC2)cc1 (configuration not stated)	-15.7	0.0%	-41.1%	23.1µM*	/	?
Cc1ccc(NC(=O)Cn2c(=O)n(CCC(=O)NCCc3ccccc3)c(=O)c3ccccc32)cc1	/	-7.5%	0.9%	-9.8%	5.0%	-10.7%
O=S(=O)(NCCc1csc(-c2cccc(F)c2)n1)c1cc(F)ccc1F	/	?	-26.1%	?	4.1%	?
COc1ccc(CCC(=O)Nc2ccc(OC)c(S(=O)(=O)N3CCCCC3)c2)cc1OC	0.0	?	-21.2%	?	-1.2%	20.6µM*
CCCCn1nc2cc(C(=O)NCC34CC5CC(CC(C5)C3)C4)ccc2c1OCC	-23.2	?	-24.2%	16.4µM*	2.8%	?
C/C(CC(=O)Nc1ccc(OCc2ccccc2)cc1)=N\NC(=O)C(=O)Nc1ccc(C)c(Cl)c1	6.5	-5.3%	-55.5%	18.4µM*	10.7%	?
Cc1cccc(OCC(=O)OC(C)CN2CCCCC2)c1 (configuration not stated)	30.9	16.0%	5.3%	8.7%	35.5µM*	-22.3%
CC(=O)Nc1ccc(NC(=O)c2ccc3c(c2)CCN3S(=O)(=O)c2ccc(Cl)cc2)cc1	/	-0.7%	-29.3%	?	2.3%	?
CC(=O)N1CCCc2cc(S(=O)(=O)N3CCN(c4ccccc4F)CC3)ccc21	/	-29.2%	-20.7%	20.6µM*	4.4%	20.6µM*
O=C1Nc2c(ccc(Cl)c2Cl)C(=O)C1(F)c1ccccc1 (configuration not stated)	-98.9*	-2.2%	-21.2%	-29.5%	6.8%	-16.5%
O=C(CCCN1C(=O)c2cccc3cccc(c23)C1=O)N1CCN(c2ccc(F)cc2)CC1	-53.5*	-28.8%	0.4%	16.4µM*	7.2%	?
CCC1=C2CC[C@H]3C(=O)N(CC)C(=O)[C@H]3[C@H]2[C@@]2(C)C(=NCC(=O)OC)OC(=O)N2C1=O	/	/	/	/	2.1%	/
Cc1cc(Cl)c(OCCOCCN2CCC(C)CC2)c(Br)c1	-57.3*	4.7%	-35.9%	16.4µM*	-5.1%	23.1µM*
Cc1c(P(=S)(c2ccccc2)c2ccccc2)c2ccccc2n1C/C=C/c1ccccc1	/	/	/	/	-0.1%	/
